Several values for one entry are separate records, joined by “and”; a condition that tells them apart may be missing. Equal values may be shown once. In all, about 5,500 compounds went through this assay and about 2,000 (36%) were called active. Roughly 18% stayed inconclusive and do not appear here. No stated cut-off is given here; in the data, active means normalized growth mostly below about 0.91 (no sharp cut-off); inconclusive means no clear call, values can overlap the other calls; inactive means mostly above about 0.92. The list shows a part of the results.
Assay: chemical genetic growth profiling, strain panel (AID 1159580);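 further: tested at 20 µM; growth read once vehicle control cultures reached saturation at 30 °C; 1 = growth at the plate median or of vehicle wells; lower values mean less growth of the strain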
Conditions: S. cerevisiae deletion strains, growth OD

Measured: normalized growth

COC1C(O)C(O)C(O)[C@@H](O)C1O (some centres undefined)
inactive: locus YAL013W, strain DEP1, active compounds read low 1.01 | locus YAL021C, strain ccr4, active compounds read low 0.967 | locus YAL026C, strain drs2, active compounds read low 0.978 | locus YAL030W, strain snc1, active compounds read low 0.976 | locus YBL061C, strain skt5, active compounds read low 0.971 | locus YBR009C, strain hhf1, active compounds read low 0.98 | locus YBR021W, strain FUR4, active compounds read low 1.03 | locus YBR023C, strain chs3, active compounds read low 0.966 | locus YBR171W, strain sec66, active compounds read low 0.978 | locus YBR229C, strain ROT2, active compounds read low 1.01 | locus YBR231C, strain swc5, active compounds read low 0.978 | locus YBR279W, strain paf1, active compounds read low 0.982 | locus YCL011C, strain gbp2, active compounds read low 0.976 | locus YCL016C, strain dcc1, active compounds read low 0.968 | locus YCL029C, strain bik1, active compounds read low 1.02 | locus YCL061C, strain MRC1, active compounds read low 0.97 | locus YCL069W, strain vba3, active compounds read low 0.98 | locus YCR088W, strain abp1, active compounds read low 0.976 | locus YDL005C, strain med2, active compounds read low 0.949 | locus YDL035C, strain GPR1, active compounds read low 1.02 | locus YDL074C, strain BRE1, active compounds read low 1.06 | locus YDL101C, strain DUN1, active compounds read low 1.01 | locus YDL134C, strain PPH21, active compounds read low 1 | locus YDL185W, strain tfp1, active compounds read low 1.01 | locus YDL192W, strain arf1, active compounds read low 1.03 | locus YDR001C, strain nth1, active compounds read low 0.964 | locus YDR069C, strain doa4, active compounds read low 0.981 | locus YDR101C, strain arx1, active compounds read low 1.04 | locus YDR137W, strain rgp1, active compounds read low 0.98 | locus YDR150W, strain NUM1, active compounds read low 1.01 | locus YDR159W, strain sac3, active compounds read low 1.06 | locus YDR162C, strain NBP2, active compounds read low 1.01 | locus YDR195W, strain ref2 1.01 | locus YDR297W, strain sur2, active compounds read low 0.977 | locus YDR318W, strain mcm21, active compounds read low 1.02 | locus YDR334W, strain swr1, active compounds read low 0.966 | locus YDR335W, strain msn5, active compounds read low 0.972 | locus YDR388W, active compounds read low 1.02 | locus YDR392W, strain spt3, active compounds read low 0.909 | locus YDR502C, strain sam2, active compounds read low 1.05 | locus YEL003W, strain gim4, active compounds read low 0.974 | locus YEL037C, strain rad23, active compounds read low 0.968 | locus YEL061C, strain CIN8 (second series), active compounds read low 0.971 | locus YEL061C, strain CIN8, active compounds read low 1.01 | locus YER015W, strain faa2, active compounds read low 0.984 | locus YER016W, strain bim1, active compounds read low 0.977 | locus YER110C, active compounds read low 1.02 | locus YER111C, strain swi4, active compounds read low 0.961 | locus YER155C, strain BEM2 (second series), active compounds read low 0.971 | locus YER155C, strain BEM2, active compounds read low 1.01 | locus YER167W, strain BCK2, active compounds read low 1.01 | locus YFR010W, strain ubp6, active compounds read low 0.951 | locus YGL078C, strain dbp3, active compounds read low 1.02 | locus YGL086W, strain mad1, active compounds read low 1.05 | locus YGL167C, strain pmr1, active compounds read low 0.977 | locus YGL173C, strain kem1, active compounds read low 0.964 | locus YGL227W, strain vid30, active compounds read low 0.973 | locus YGL240W, strain doc1, active compounds read low 1 | locus YGL248W, strain PDE1, active compounds read low 1.01 | locus YGL253W, strain hxk2, active compounds read low 0.966 | locus YGR078C, strain PAC10, active compounds read low 1 | locus YGR135W, strain pre9, active compounds read low 1.01 | locus YGR252W, strain gcn5, active compounds read low 0.972 | locus YHR013C, strain ard1, active compounds read low 0.948 | locus YHR027C, strain rpn1, active compounds read low 0.999 | locus YHR030C, strain SLT2, active compounds read low 0.999 and 0.933 | locus YHR079C, strain IRE1 (second series), active compounds read low 1.03 | locus YHR079C, strain IRE1, active compounds read low 0.925 | locus YHR094C, strain hxt1, active compounds read low 1.04 | locus YHR129C, strain ARP1, active compounds read low 1.01 | locus YHR142W, strain chs7, active compounds read low 0.928 | locus YHR200W, strain rpn10, active compounds read low 1.03 | locus YIL066C, strain RNR3, active compounds read low 1.01 | locus YIL073C, strain SPO22, active compounds read low 1.09 | locus YIL125W, strain kgd1, active compounds read low 1.01 | locus YIR030C, strain dcg1, active compounds read low 1.02 | locus YJL092W, strain hpr5, active compounds read low 0.975 | locus YJL095W, strain BCK1 (second series), active compounds read low 0.975 | locus YJL095W, strain BCK1, active compounds read low 1 | locus YJL115W, strain asf1, active compounds read low 0.971 | locus YJL129C, strain trk1, active compounds read low 0.938 | locus YJL134W, strain LCB3, active compounds read low 0.999 | locus YJL154C, strain vps35, active compounds read low 0.964 | locus YJL164C, strain tpk1, active compounds read low 0.974 | locus YJL166W, strain qcr8, active compounds read low 0.98 | locus YJL168C, strain set2, active compounds read low 1.02 | locus YJL187C, strain SWE1 (second series), active compounds read low 1.01 | locus YJL187C, strain SWE1, active compounds read low 0.977 | locus YJR043C, strain POL32, active compounds read low 0.989
